In the library only some 9.9% were active in any assay of this set; here they are far more common.
IL-1B inflam inh: blocks inflammasome-driven IL-1 beta release | THP-1 LPS/ATP IL-1B secretion, AlphaLISA, 16 h; active compounds read low | activity change, % at 57.5 µM | 360,000 tested, 4.7% active | AID 743279; in the data active = activity change below about -50%; inconclusive = mostly about -30% to -49%; note: % is set by controls: 0 for no effect and ±100 for the full control effect
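Secreted IL-1B measured by AlphaLISA bead assay after 16 h compound exposure of THP-1 cells; compounds (final up to 57.5 uM) added 1 h before LPS (250 ng/mL) and ATP (1.25 mM) stimulation; lower signal means less secretion.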
KB-3-1 tox: kills parental KB-3-1 adenocarcinoma cells; KB-3-1 viability, CellTiter-Glo ATP luminescence, 72 h; Potency, µM (top dose mostly 46.1 µM), usual class: cytotoxic; 400,000 tested, 1.4% active; note: potency is the fitted concentration of half-maximal effect; % is set by controls: 0 for no effect and ±100 for the full control effect; nearly all actives have a fitted effect of over 60% in size
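Using CellTiter-Glo luminescence, growth of non-resistant KB-3-1 adenocarcinoma cells is assessed 72 h after pin-tool compound addition at 37 °C. Normalized responses across the concentration series yield fitted curves.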
SW480 rereplic: inducers of DNA re-replication in SW480 colon cancer cells | SW480 DNA re-replication, Hoechst DNA content imaging, 48 h | Potency, µM (doses to about 46.1 µM), for inactives: top-dose re-replication activation, most hits filed as activators | 340,000 tested, 1.8% active | AID 624297; note: potency is the fitted concentration of half-maximal effect; % of control where 0% means no effect; nearly all actives have a fitted effect of over 55% in size
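Per well, 250 cells were exposed to pinned compound for 48 hr. Nuclear DNA was visualised with Hoechst (40 min, 37 C) and total object intensity recorded by fluorescence scanning.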
MCF10A rereplic: inducers of DNA re-replication in MCF 10A breast cells; MCF 10A DNA re-replication, Hoechst nuclear intensity, 48 h; Potency, µM (top dose mostly 46.1 µM), for inactives: at the top dose activity, positive = re-replication, actives largely listed as activators; 350,000 tested, 2.9% active; note: potency is the fitted concentration of half-maximal effect; % of control where 0% means no effect; nearly all actives have a fitted effect of over 50% in size
KB-V1 MDR tox: KB-V1 MDR subline cytotoxicity | KB-V1 MDR cells viability, CellTiter-Glo, 72 h | Potency, µM (titrated, usually from 46.1 µM), actives largely listed as cytotoxic | 400,000 tested, 3.4% active; note: potency is the fitted concentration of half-maximal effect; % is set by controls: 0 for no effect and ±100 for the full control effect; nearly all actives have a fitted effect of over 60% in size
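Cells of the MDR subline KB-V1 are plated, dosed with compound at multiple concentrations, and incubated 72 h at 37 degrees C; CellTiter-Glo is then added and luminescence read after 10 min.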
An asterisk follows results filed as active; i = inactive; u = inconclusive; x = no result given; ! = not confirmed by another sample; [ ] = remark or other dose. Unless noted, calls come from the whole dose curve; as a rule, active = well fitted curve in the direction sought with a large enough effect; inconclusive = small, poorly fitted or top-dose-only effect, or another doubt; inactive = no such curve, though single readings can be large; an effect the other way counts as inactive or inconclusive.

SMILES	IL-1B inflam inh	KB-3-1 tox	SW480 rereplic	MCF10A rereplic	KB-V1 MDR tox
CCc1cc(C(=O)c2ccc(C)cc2)c(NC(=O)CCl)s1	-98*	23µM*	u	u	u
NC(=O)c1c(NC(=O)C2CCCO2)sc2c1CCCC2 (stereo not drawn)	-14	i	-5%	1%	15µM*!
CN(c1ccc(C(=O)N2CCOCC2)cc1[N+](=O)[O-])C1CCCCC1	-8	i	-6%	0%	23µM*
CCn1nc([N+](=O)[O-])c(C(C#N)c2nc3ccccc3n2C)c(Cl)c1=O (stereo not drawn)	-94*	i	-2%	u	i
NNc1ncnc2scc(-c3ccc(Cl)cc3)c12	55	16µM*	-4%	u	u
CC1=NNC(=O)/C1=C\c1cn(-c2ccccc2)nc1-c1ccccc1	-104*	u	10%	3.7µM*	u
CSCCC(C(=O)Nc1c(C)cccc1C)n1c(COc2ccc(C)cc2)nc2ccccc21 (stereo not drawn)	-58*	u	x	x	u
S=C1NC(c2ccccc2)=CC(c2ccccc2)N1 (stereo not drawn)	-12	i	-3%	u	i
O=c1c2ccccc2ncn1Cc1ccc(Cl)c(Cl)c1	0	i	23%	1.2µM*	i
Cc1cc(=O)n2c(n1)SCOC2	x	i	-21%	-18%	i
CNC[C@H]1Oc2ccc(NC(=O)Nc3ccccc3)cc2CC(=O)N([C@H](C)CO)C[C@H]1C	14	i	-3%	-7%	i
Cc1ccc(-c2nc3c(c(=O)c4ccccc4n3C)c(=O)n2Cc2ccco2)cc1	x	i	18µM*	2%	i
Cc1ccc(-c2ccc(CN3C(CC(C)C)C(=O)N(Cc4cn(CC5CCCCC5)nn4)CCS3(=O)=O)cc2)cc1 (stereo not drawn)	6	i	x	x	i
O=C(NCc1cccnc1)c1cc(C2CCCCN2C(=O)c2ccc(Cl)cc2)on1 (stereo not drawn)	3	i	x	x	i
CCCCc1ccc(NC(=S)NCc2ccccc2OC)cc1	-4	i	-5%	5%	i
COc1ccc(N/C=C/C(=O)c2ccc(Cl)cc2)cc1	-8	i	0%	u	i
COc1cc2nc(N3CCN(C(=O)C4COc5ccccc5O4)CC3)nc(N)c2cc1OC (stereo not drawn)	0	i	21µM*!	15µM*!	i
O=C(Nc1ccccc1)c1cc([N+](=O)[O-])ccc1NCc1cccnc1	-10	i	1.3µM*	0%	i
O=C(c1ccc(NS(=O)(=O)c2ccc(F)cc2)cc1)N1CCN(c2ccccc2O)CC1	0	i	-5%	u	u
Cc1cnc(=O)[nH]c1SCc1cccc([N+](=O)[O-])c1	-6	i	-14%	-5%	i
CCN(CC)C(=O)C1CCN(S(=O)(=O)c2ccc3oc4ccccc4c3c2)CC1	u	i	-6%	1%	12µM*
N#Cc1ccsc1NC(=O)C1CCN(C(=O)c2ccc(Cl)cc2)CC1	-1	i	-8%	5%	i
O=C(O)c1cccc(NC(=O)c2ccc(COc3ccc(Cl)cc3)cc2)c1	-2	i	-2%	1%	u
O=C(Cc1ccc(Cl)cc1)Nc1ccc(N2CCN(C(=O)c3ccco3)CC2)c(Cl)c1	-68*	u	4%	u	u
Cc1cc(C(=O)N/N=C2\CC(=O)CC(C)(C)C2)c(C)n1-c1ccccc1	2	i	7%	21µM*	u
SMILES	IL-1B inflam inh	KB-3-1 tox	SW480 rereplic	MCF10A rereplic	KB-V1 MDR tox
O=C(NCc1ccccc1)C(c1cccnc1)N(C(=O)c1csnn1)c1ccccc1 (stereo not drawn)	-9	i	0%	0%	i
CCc1nc2ccccc2c(C(=O)OCC(=O)Nc2cccc(S(=O)(=O)N3CCOCC3)c2)c1C	-78*	21µM*	u	109%	6.5µM*
CC1(C)Cc2c(C#N)c(N3CCN(C(=O)c4ccccc4Cl)CC3)nc(-c3ccco3)c2CS1	-10	i	9.2µM*	5.8µM*	i
CC(=O)N1N=C(c2ccccc2)CC1c1ccccc1 (stereo not drawn)	7	i	16%	12%	i
CN1C[C@@H]2[C@@H]3C(=O)N(Cc4ccccc4)C(=O)[C@@H]3[C@](Cc3ccccc3)(C1=O)N2C(=O)c1ccc(Cl)cc1	-18	i	1%	3%	i
C[n+]1c2n(c3ccccc31)N=C(c1ccc(Br)cc1)CS2	-89*	u	21%	u	i
COc1cccc(CN(C(=O)/C=C/c2ccc(Cl)cc2)C2CCS(=O)(=O)C2)c1 (stereo not drawn)	-58*	i	13%	-38%	u
CCOc1cc(/C=C/c2ccc3cccc([N+](=O)[O-])c3n2)cc(Cl)c1O	8	i	16%	26%	i
CCc1ccc(Nc2ncc3c(n2)CC(C)CC3=O)cc1 (stereo not drawn)	-4	i	-6%	3%	i
CN1CCc2c(sc(NC(=O)C3CCCN3S(=O)(=O)c3ccc(Cl)s3)c2C(N)=O)C1 (stereo not drawn)	-5	i	u	u	i
CN1C(=O)C(N=Nc2ccc([N+](=O)[O-])cc2)SC1=S (stereo not drawn)	-89*	i	3%	u	u
COc1cc2c(cc1NC(=O)c1cccc(S(=O)(=O)N(C)C)c1)oc1ccccc12	-2	i	u	u	10µM*
O=C(CN1C(=O)NC2(CCCCC2)C1=O)Nc1ccc(F)cc1	25	i	5%	1%	i
Cc1ccc2c(c1)c(/C=C/c1cc[n+](C)cc1)c(C)n2C	-63*	u	-1%	25%	i
S=C(NCc1ccco1)N1CCN(c2cccc(Cl)c2)CC1	0	i	-9%	-1%	i
CCOc1ccccc1NC(=O)CC1Nc2ccccc2NC1=O (stereo not drawn)	35	i	4%	u	i
COc1cc(C2CC(=O)N(Cc3ccc(F)cc3)c3ccccc3S2)cc(OC)c1OC (stereo not drawn)	x	u	x	x	12µM*
CCOC(=O)C1(CC2CC2)CCN(Cc2ccc(OC)cc2F)CC1	-54*	i	u	u	u
CC(C)Nc1cc(C(C)(C)C)nc2c(-c3ccccc3)cnn12	-70*	i	-3%	u	i
Cc1ccc(C)c(NC(=O)CCN2CCCCC2)c1	13	i	u	-10%	i
CN1CCN(c2ccc(NC(=O)c3cc4ccccc4o3)cc2)CC1	-6	i	4%	-3%	i
CCOc1ccc(/C=N/Nc2cc(=O)n(C)c(=O)n2C)cc1	14	i	2%	7%	i
CC(=O)Nc1nc(C)c(-c2csc(Nc3ccccn3)n2)s1	-79*!	u	1%	u	i

Compound activity: PubChem, National Center for Advancing Translational Sciences (NCATS)
